Shown are actives, neighbours in structure and some others; about 1.3% of the full set was active somewhere.
Phagocytosis inh – inhibitors of macrophage phagocytosis. J774A.1 macrophage IgG-bead phagocytosis, imaging. inhibition, % at 5 µM. hit rate 0.07% among 110,000. AID 1029;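 active means inhibition above the mean of the plate negative controls plus 5 SD, cut at about 13% in these data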;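 further: phagocytic index as fraction of beads internalized from green versus red external bead signal; plate controls were DMSO negative control for no effect and cytochalasin-D positive control for full effect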
GALR2 ag – GALR2 (human) receptor agonism; O43603; GALR2-expressing cells, agonist activation read-out; activation, % (concentration not given with the values); hit rate 0.48% among 140,000; in the data active means activation above about 5%, passing the limit was not always enough;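 further: 0% = vehicle buffer wells and 100% = reference agonist at full effect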
S1P2 agonist – agonists of human S1P2 receptor. S1P2-expressing cell line, agonist reporter read-out. activation, % at 4.5 µM. hit rate 0.46% among 97,000; in the data active means activation above about 16%;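 further: 0% = vehicle low control and 100% = maximal reference agonist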
Target sequence (O95136 whole entry, looked up): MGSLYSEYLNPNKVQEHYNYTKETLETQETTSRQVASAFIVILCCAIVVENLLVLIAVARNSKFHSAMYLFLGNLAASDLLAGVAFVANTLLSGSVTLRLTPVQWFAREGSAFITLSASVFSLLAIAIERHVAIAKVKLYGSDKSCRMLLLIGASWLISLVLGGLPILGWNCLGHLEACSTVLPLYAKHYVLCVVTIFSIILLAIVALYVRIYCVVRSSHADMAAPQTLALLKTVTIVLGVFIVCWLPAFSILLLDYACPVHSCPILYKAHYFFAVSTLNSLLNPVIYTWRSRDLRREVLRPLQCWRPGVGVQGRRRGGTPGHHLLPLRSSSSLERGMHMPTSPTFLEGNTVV
S1P2 blocker – blocks the human S1P2 receptor; cell-based S1P2 antagonist assay, inhibition at 5 uM; hit rate 0.21% among 97,000; inhibition, % at 5 µM; in the data active means inhibition above about 45%;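 further: CRE beta-lactamase reporter cells expressing human S1P2 stimulated with S1P; 0% = agonist at EC80 alone and 100% = agonist plus reference antagonist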
GALR2 blocker – GALR2 (human) receptor antagonism. hit rate 0.39% among 140,000. O43603. GALR2-expressing cells, antagonist mode. inhibition, % at 4 µM;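 further: cells stimulated with galanin 1-16 at roughly its EC80; 0% = agonist challenge control and 100% = basal control without agonist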
GALR2 ant conf – confirmation of human galanin receptor 2 (GALR2) antagonists. GALR2-expressing cells, antagonist mode, inhibition. AID 866. shares compounds with GALR2 blocker. inhibition, % at 4 µM. hit rate 60% among 480;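 further: cells stimulated with galanin at about its EC80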
BLA inh counter – inhibits beta-lactamase reporter in GALR2 antagonist counterscreen | shares compounds with GALR2 blocker | hit rate 36% among 480 | inhibition, % at 4.2 µM | CHO NFAT-BLA reporter, beta-lactamase FRET, thapsigargin-stimulated | AID 867;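 active means inhibition above the mean inhibition across tested compounds plus 3 SD, cut at about 27% in these data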;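 further: 0% = 500 nM thapsigargin stimulated wells and 100% = unstimulated BSA only wells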
* = called active by the depositor; / = no result given; ! = not confirmed by another sample. Unless noted, no stated cut-off is given here; in the data, active means inhibition above about 27%; inactive means the rest.

SMILES	Phagocytosis inh	GALR2 ag	S1P2 agonist	S1P2 blocker	GALR2 blocker	GALR2 ant conf	BLA inh counter
CC1(C)CC(=O)C=C(NC2=CC3OC(c4ccccc4)OCC3OC2=O)C1 (configuration not stated)	-6	-1	/	/	69*	76*	65*
Cc1cccc(-c2nnn3c2nc(NCCc2ccc(S(N)(=O)=O)cc2)c2ccccc23)c1	0	4	/	/	18	/	/
CCN(CC)C(c1ccc(C)cc1)c1nnnn1C1CCCCC1 (configuration not stated)	-1	-1	-2	9	-8	/	/
Cc1ccc(NC(=O)CC(C(=O)O)c2ccccc2)cc1 (configuration not stated)	1	-1	/	/	1	/	/
CCCn1c(=O)n(N)c2ccccc21	-1	-1	/	/	8	/	/
CCOC(=O)n1c(=O)n(Cc2ccc(Cl)c(Cl)c2)c2ccccc21	0	-2	-8	-18	0	/	/
CCOC(=O)N1CCC(N2C(=O)c3ccc(C(=O)Nc4ccc(F)cc4F)cc3C2=O)CC1	0	-1	/	/	28*	-2	0
N#Cc1cc(Oc2cccc3cccnc23)c(-n2nnc3ccccc32)cc1C#N	1	-6	-6	-2	39*	18	13
CNC(=O)NC(=O)C(C)OC(=O)c1c2c(nc3ccccc13)/C(=C/c1cccs1)CC2 (configuration not stated)	-5	6.6*	/	/	49*	41*	48*
Cc1nc2sccn2c1-c1csc(NCc2ccccc2)n1	/	-2	-7	41	27*	24	-1
Cc1cc(C(=O)N/N=C/c2cc(Cl)cc([N+](=O)[O-])c2O)c2ccccc2n1	-11	-2	/	/	-13	/	/
COc1ccccc1NC(=O)Cc1nn(C)c(=O)c2ccccc12	-5	-2	-4	29	35*	40*	14
CCC(NC(=O)Nc1nnc(C(F)(F)F)s1)(C(F)(F)F)C(F)(F)F	-5	4	-5	75*	59*	39*	16
CC(=O)c1nn(-c2ccc(Br)cc2)cc1C(=O)c1ccco1	/	-1	-1	-10	-7	/	/
CCCc1cc(C(=O)N2CCN(c3ccccc3C)CC2)cs1	0	-2	-4	8	-1	/	/
Nc1c(C(=O)Nc2ccccc2F)sc2nc(-c3ccco3)ccc12	1	-1	-8	34	31*	27	22
CC1C/C(=N\NC(=O)c2ccc(NS(=O)(=O)c3ccc(Br)cc3)cc2)CC(C)(C)C1 (configuration not stated)	/	-1	/	/	1	/	/
Cc1ccc2nsnc2c1NC(=O)c1ccc2c(c1)OCCO2	2	-4	-3	-9	38*	5	4
Cc1ccc(-c2cc(-c3ccc(C)o3)nc(N)c2C#N)cc1	1	7	8	-12	-1	/	/
Cc1cc(C(=O)O)c(=O)[nH]c1C	-3	0	-6	-13	-5	/	/
CCCCNC(=O)COC(=O)c1c2c(nc3ccccc13)/C(=C/c1cccs1)CC2	13	8.0*	/	/	27*	41*	51*
CC(C)(C)c1cc(=O)n(-c2ccccc2)[nH]1	-1	-2	/	/	13	/	/
Cc1ccc(NC(=O)C(Nc2cccc(C)c2)c2ccccc2)cc1 (configuration not stated)	-6	-1	/	/	11	/	/
Cc1cccn2c(=O)c3cc(C(=O)NCC4CCCO4)c(=N)n(Cc4cccnc4)c3nc12 (configuration not stated)	-3	1	/	/	4	/	/
Cc1cc(C)cc(NC(=O)CN2CCCN(S(=O)(=O)c3ccc(Br)s3)CC2)c1	-1	-1	-2	-10	-7	/	/
SMILES	Phagocytosis inh	GALR2 ag	S1P2 agonist	S1P2 blocker	GALR2 blocker	GALR2 ant conf	BLA inh counter
Cc1ccc(-c2csc(NC(=O)C3=NN(c4ccccc4)C(=O)CC3)n2)cc1	/	-1	/	/	28*	20	5
O=C(Nc1ccc2ccccc2c1)[C@@H]1C[C@H]1[C@@H](NP(=O)(c1ccccc1)c1ccccc1)c1ccccc1	/	-1	/	/	11	/	/
N#C/C(=C\c1ccc(-c2ccc(C(=O)O)cc2)o1)C(=O)NCC1CCCO1 (configuration not stated)	-13	-1	/	/	0	/	/
CCOC(=O)c1sc(NC(=O)CSc2nc(-c3ccco3)cc(C(F)(F)F)n2)c(C(=O)OC(C)C)c1C	/	-4	-8	-8	3	/	/
CCCc1cc2c(cc1NC(=O)c1ccc(C)cc1)OCO2	/	-3	-4	-11	1	/	/
Cc1ccc(N2C(=O)C3ON(c4ccccc4)C(c4ccncc4)C3C2=O)c(C)c1 (configuration not stated)	/	-5	-3	0	4	/	/
COC(=O)c1sccc1NC(=O)CN(C)NS(=O)(=O)c1ccc(Cl)cc1	/	-2	-4	11	10	/	/
O=C(CN1C(=O)C2CC=CCC2C1=O)NCC1COc2ccccc2O1 (configuration not stated)	/	-2	-2	8	-4	/	/
CCCCOc1ccc(Br)cc1CSC(=N)N	1	0	/	/	36*	37*	66*
Cn1nc(CC(=O)Nc2ccc3c(c2)OCCO3)c2ccccc2c1=O	-2	-1	/	/	36*	42*	17
C=C1C(=O)[C@@]23[C@H](O)C[C@@H]4C(C)(C)CC[C@H](O)[C@@]4(C)[C@@H]2CC[C@@H]1[C@H]3O	/	0	/	/	38*	38*	58*
C#CC(=O)N(c1cccc(OC)c1)C(C(=O)NC1CCCC1)c1cccs1 (configuration not stated)	47*	-2	-8	41	62*	72*	58*
CCOC(=O)c1cnn(-c2nc3c(C)cccc3s2)c1C	-1	-4	-4	6	32*	-1	4
O=C(NN1CCOCC1)c1cc(S(=O)(=O)Nc2cccc(C(F)(F)F)c2)ccc1Cl	-6	-1	/	/	-11	/	/
COc1ccc(N(C(=O)Cc2cccs2)C(C(=O)NC2CCCCC2)c2cccn2C)cc1OC (configuration not stated)	/	-2	-10	-22	-15	/	/
COc1cccc(C(=O)c2sc(NC(C)C)nc2N)c1	/	-3	/	/	40*	10	-2
Cc1nn(C)c(C)c1N1C(=O)c2cccc3c(Br)ccc(c23)C1=O	/	1	-7	45	29*	30*	18
C#CC(=O)N(c1ccc(OC)c(OC)c1)C(C(=O)NC1CCCC1)c1cccs1 (configuration not stated)	0	-2	-12	35	41*	54*	51*
CCOc1ccc(N2CC(C(=O)OC)CC2=O)cc1 (configuration not stated)	0	0	-6	-9	0	/	/
COc1ccc(C(=O)NN(C)c2nc(-c3ccccc3)nnc2C(F)(F)F)cc1	-1	-1	-4	6	0	/	/
O=C(CSc1nnc(SCc2ccc(Cl)cc2)s1)c1ccc2c(c1)OCO2	/	-2	/	/	-2	/	/
Oc1ccc(Nc2nc3ccccc3nc2Nc2ccc(O)cc2)cc1	0	0	-1	21	32*	34*	33*
COc1ccc(S(=O)(=O)Nc2ccccc2-c2nnn(CC(=O)Nc3ccccc3OC)n2)cc1	-13	-1	/	/	28*	23	11
O=C(Oc1ccccc1/C=C\C(=O)c1cc2ccccc2o1)c1ccccc1	-3	-1	/	/	27*	26	14
Fc1ccc(SCCc2ccncc2)cc1	0	-3	-5	18	32*!	6	0

From PubChem BioAssay
